High-throughput results (PubChem)
These entries were drawn from the full list.
aSyn UTR act: Activators via SNCA 5'UTR binding, MLPCN | activity score, % (tested at 7.5 µM), hits read low | hit rate 7.1% among 300,000 | alpha-synuclein 5'UTR reporter, activators screen; in the data active means activity score below about -60%
The depositor's hits bear a star.

SMILES | aSyn UTR act
CC1(C)CC(=O)c2ccc(OCc3ccc([N+](=O)[O-])cc3)cc2O1 | -151*
CC1=NN(C(N)=S)C(=O)C1N=Nc1ccc(Cl)cc1 (configuration not stated) | -143*
Cc1ccccc1/C=N/N1CCN(c2ccccc2)CC1 | -131*
CCCn1cnc2cc(NCc3cccc(OC)c3)ccc21 | -141*
O=C(NC(=S)Nc1ccccc1Br)c1ccco1 | -86*
CCOC(=O)c1sc(=NC(=O)c2cccs2)n(C)c1C | -122*
O=C(CCc1nnc(-c2ccsc2)o1)N1CCc2c(Cl)cccc2C1 | -65*
O=C(O)CCCN1C(=O)/C(=C\c2ccco2)SC1=S | -141*
Cc1ccc(/C=N/N=C/c2ccc(C)s2)s1 | -199*
Cc1ccc(/C=C/C(=O)NCCc2ccccc2)o1 | -99*
CCOC(=O)c1c(C)oc2c1cc(O)c1ccccc12 | -104*
COC(=O)c1ccccc1SC(CC(=O)c1ccccc1)c1ccc(F)cc1 (configuration not stated) | -68*
COc1cccc(NC(=O)N2CCc3ccccc3C2)c1 | -104*
COc1ccccc1C(=O)Nc1nc2ccccc2[nH]1 | 100
COc1cc(/C=C/C(=O)NC(=O)c2ccccc2O)ccc1OC(C)=O | -161*
Cc1ccc(C(=O)Nc2ncc(Cc3ccc(F)cc3)s2)o1 | -107*
CC(=O)Nc1ccc(/C=C/c2noc(-c3ccccc3O)n2)cc1 | -163*
O=C(c1ccc(Cl)cc1)c1cnc(Nc2ccccc2Cl)s1 | -156*
N#Cc1ccc(C(=O)NC2CCCCCCC2)cc1 | -132*
CC(=O)Nc1nc2ccc(NC(=O)c3ccco3)cc2s1 | -77*
O=C(CCN1C(=O)/C(=C\C=C\c2ccccc2)SC1=S)Nc1ccc(C(=O)O)cc1 | -69*
CC(=O)c1cccc(NC(=S)NC(=O)c2ccccc2)c1 | -141*
COc1cccc(-c2noc(-c3cccnc3)n2)c1 | -152*
Fc1ccc(COc2ccc(C(=S)N3CCCC3)cc2)cc1 | -77*
COc1ccc(-c2nnc(N(C)C(=O)C3CCOC3)s2)cc1 (configuration not stated) | -66*
SMILES | aSyn UTR act
COc1ccc(-c2cc(=O)c3c(O)c(OC)c(O)cc3o2)cc1 | 70
COc1c(C(=O)Nc2nccs2)ccc2ccccc12 | -172*
Cc1ccc(N2CCN(C(=O)c3ccccc3NC(=O)c3ccccc3C(=O)O)CC2)cc1 | -100*
O=C(Nc1cc2c(cc1Cl)OCCCO2)c1ccco1 | -144*
O=C(/C=C\Nc1ccc2c(c1)OCO2)c1cccs1 | -147*
Cc1cc(C(=O)N/N=C/c2ccccc2Br)no1 | -68*
CN1CCN(/N=C/c2ccc(-c3ccccc3)cc2)CC1 | -133*
COCCSc1nnc(NC(=O)C2CCCCC2)s1 | -63*
CCOC(=O)c1oc2cccc(OC(C)=O)c2c1C | -85*
O=C(CCc1ccccc1)Nc1cccnc1Cl | -64*
O=C(Nc1sc2c(c1C(=O)O)CCC2)c1ccco1 | -62*
OC1(c2ccc(Cl)cc2)CCN(Cc2cn[nH]c2-c2ccccc2)CC1 | 70
CCc1cc(C(=O)NNC(=S)NC2CCCCC2)cs1 | -87*
O=c1[nH]c(/C=C/c2ccccc2Cl)nc2ccccc12 | -265*
COc1ccc(Cn2c(SCc3ccc(C)cc3)nc3cc(OC)c(OC)cc3c2=N)cc1Cl | 119
O=C(Nc1ccc(N2CCOCC2)nc1)c1ccccc1Cl | -102*
O=C(Nc1nc(-c2ccncc2)cs1)c1ccco1 | -86*
CN(C)CCC(=O)C(Cc1ccccc1)c1ccccc1 (configuration not stated) | 99
O=C(NNc1nc2cc3c(cc2s1)OCCO3)c1ccccc1 | -141*
CCOC(=O)c1c(C)[nH]c(N=Nc2cccc(C)c2)c1C | -211*
CC(=O)N1CCC(=NNC(=O)c2cccs2)CC1 | -115*
Brc1ccc(-c2nnc(-c3cccc(Br)c3)o2)cc1 | -127*
CC(C)Oc1ccccc1C1Nc2ccccc2C(=O)N1c1ccc2c(c1)OCCO2 (configuration not stated) | 68
COc1cccc(Nc2nc(-c3ccc4c(c3)OCCO4)cs2)c1 | -227*
COc1ccc(/C(N)=N/OC(=O)c2ccc(C)c([N+](=O)[O-])c2)cc1OC | -126*
SMILES | aSyn UTR act
O=C(Cn1cnc2ccccc2c1=O)c1ccc2ccccc2c1 | -140*
CCOc1ccc2nc(SCC(=O)c3ccccc3)sc2c1 | -100*
O=C(COc1cccc2cccnc12)Nc1nccs1 | -85*
CC(=Nc1ccc(Br)cc1)c1sc2ccccc2c1O | -125*
COc1cc2c(cc1OC)CN(c1ncccc1[N+](=O)[O-])CC2 | -88*
Cc1cc2ncn(/N=C/c3ccc([N+](=O)[O-])o3)c2cc1C | -122*
CCOC(=O)CSC1=C(C#N)C(C)C2=C(CCCC2=O)N1 (configuration not stated) | -62*
Cc1cc(C(=O)O/N=C(\N)c2ccc(C(C)(C)C)cc2)no1 | -223*
Cc1cc(C)n2nc(C(=O)Nc3ccc4c(c3)OCO4)cc2n1 | -84*
c1ccc(N2CCN(c3ncccn3)CC2)cc1 | -68*
Brc1ccc(C2=Nc3cccc4cccc(c34)N2)o1 | -74*
CCCc1cc(C(=O)Nc2cc(C)ccc2O)no1 | -250*
C/C(N)=C(/C#N)C(=O)CSc1nnc(-c2ccc(OC(F)F)cc2)o1 | -204*
Cc1ccc(-c2csc(NC(=O)C[n+]3cc(-c4ccccc4)n4c3CCC4)n2)cc1 | -117*
COC(=O)N/N=C/c1ccc([N+](=O)[O-])s1 | -142*
Cc1cc(C(=O)COc2ccccc2[N+](=O)[O-])c(C)n1C1CC1 | -131*
O=C1c2ccccc2C(=O)N1CCc1c[nH]c2ccccc12 | -172*
COc1cccc(C(=O)Nc2cc3c(cc2Cl)OCCCO3)c1 | -130*
CCOC(=O)c1csc(NC(=O)c2cccs2)n1 | -109*
c1ccc(-c2noc(COc3ccc4c(c3)OCO4)n2)cc1 | -192*
O=C(Nc1ccc(-n2cc(Cl)cn2)cc1)c1ccncc1 | -92*
CCOCC(=O)Nc1ccc2c(c1)OCCO2 | -66*
O=C(COC(=O)c1ccc(O)cc1O)c1ccc(Cl)cc1 | -96*
C=CCn1c(O)c(N=NC(=S)Nc2ccccc2F)c2cc(S(=O)(=O)N3CCOCC3)ccc21 | 78
CCCCCC(=O)Nc1nc2ccccc2[nH]1 | -177*
SMILES | aSyn UTR act
O=c1c2[nH]c3ccccc3c2ncn1CCC1=CCCCC1 | -121*
O=C(Nc1ccccc1)Nc1ccc(-n2ccc(C(F)(F)F)n2)cc1 | -277*
O=C(Nc1nc2ccccc2[nH]1)c1ccccc1[N+](=O)[O-] | -118*
Cc1cc(C)c2c(N)c(C(=O)N/N=C/c3cccnc3)sc2n1 | -128*
Fc1ccc(NC(=S)N/N=C/c2ccc(F)c(F)c2)cc1 | -65*
COCc1nn2c(N)c(-c3ccccc3)cnc2c1-c1ccccc1 | -106*
CCCn1c(=O)c2ccccc2n2c(SCc3nc4ccccc4s3)nnc12 | -160*
CCOC(=O)C1(Cc2cccc(OC)c2)CCCN(C(=O)c2ccccc2C)C1 (configuration not stated) | -84*
CCOC(=O)C(NC(=O)c1ccccc1Cl)(Nc1ccc(C)c(C)c1)C(F)(F)F (configuration not stated) | -81*
CNC(=S)N/N=C/c1ccc(N(C)C)cc1 | -89*
